Screens as filed in PubChem BioAssay.
HT1080NT lethal: kills 2HG-producing HT-1080-NT fibrosarcoma cells; HT-1080-NT fibrosarcoma viability, CellTiter-Glo ATP luminescence, 48 h; Potency, µM (highest dose often 46.1 µM), inactives show at the highest dose activity, negative = less viability, hits mostly cytotoxic; hit rate 1.6% among 360,000; AID 686970;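 also: NT is the 2HG producing partner of a matched IDH1 knockdown line; 0% = DMSO-treated cells and -100% = media-only wells without cells; nearly all actives have a fitted effect of over 55% in size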
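A 48-hour cytotoxicity screen used HT-1080-NT cells plated 2 hours before compound delivery. ATP-based CellTiter-Glo luminescence measured viability, normalized to DMSO and no-cell controls.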
HT1080 IDH1KD tx: toxicity to HT-1080 IDH1 knockdown cells (counter line). HT-1080 IDH1 knockdown viability, ATP luminescence, 48 h. Potency, µM (series often up to 46.1 µM), for the others: at the top dose activity, negative = toxicity, hits mostly cytotoxic. hit rate 2% among 360,000;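 also: 0% = DMSO wells and -100% = cell-free medium wells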
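% activity derives from luminescence (CellTiter-Glo), normalised to DMSO and no-cell wells. HT-1080-IDH1KD cells, 750/well, had 48 h compound exposure at 37 °C.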
HepG2 tox: kills HepG2 cells in TGF-b inhibitor counter-screen; HepG2 CAGA-GFP viability, ATP luminescence, 18 h; Potency, µM (doses to about 46.1 µM), for inactives: at the top dose activity change, negative = cytotoxicity, hits mostly cytotoxic; hit rate 0.76% among 410,000; AID 588856
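CellTiter-Glo luminescence gave cytotoxicity after 18 hours at 37 degrees C. The cells were HepG2 CAGA-GFP in 1% FBS DMEM, stimulated with 500 pg/mL TGF-beta after compound addition. %Activity was normalised to no-cell wells (complete cell-killing) and DMSO (no toxicity), and curves were fitted and classified.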
TGFb inhibitor: blocks TGF-b signaling | hit rate 1.2% among 410,000 | Potency, µM (titrated, usually from 46.1 µM), for the others: top-dose activity, negative = inhibition, hits mostly inhibitors | HepG2 CAGA-GFP TGF-b/SMAD3 reporter, GFP fluorescence, 18 h; TGF-beta stimulated, 500 pg/mL final; also: % is scaled to controls: 0 for no effect and ±100 for the full control effect; nearly all actives have a fitted effect of over 65% in size
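Read-out: total well GFP (ex488/em500-530) summed from mean per-cell fluorescence. Cells: HEPG2 CAGA-GFP, 1% FBS DMEM, 18 h at 37 degrees C with 500 pg/mL final TGF-beta. Unstimulated wells served as the full-inhibition control; stimulated DMSO wells = 0%.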
KB-3-1 cytotox: KB-3-1 parental cell cytotoxicity. KB-3-1 viability, CellTiter-Glo ATP luminescence, 72 h. Potency, µM (doses to about 46.1 µM), usual class: cytotoxic. hit rate 1.4% among 400,000. AID 1347075; also: % is scaled to controls: 0 for no effect and ±100 for the full control effect; nearly all actives have a fitted effect of over 60% in size
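Parental KB-3-1 adenocarcinoma cells in phenol-red-free DMEM with 10% FBS were pin-treated with compounds at several concentrations, incubated 72 h at 37 °C, and viability read by CellTiter-Glo luminescence; concentration-effect curves were fitted after normalization.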
KB-V1 cytotox: kills drug-selected multidrug resistant KB-V1 cells. hit rate 3.4% among 400,000. KB-V1 MDR cells viability, CellTiter-Glo, 72 h. Potency, µM (top dose mostly 46.1 µM), most hits filed as cytotoxic; also: % is scaled to controls: 0 for no effect and ±100 for the full control effect; nearly all actives have a fitted effect of over 60% in size
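Potencies derive from concentration-effect curves fitted to normalized luminescence (CellTiter-Glo) of KB-V1 cells treated for 72 h at 37 degrees C in phenol-red-free DMEM containing 10% FBS.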
Numbers without * were called inactive; i = inactive; ? = inconclusive; nt = not tested or not shown; ! = not confirmed by another sample. Most compounds without a hit are left out; they make up all but 6.6% or so of the library. Calls follow the shape of the dose curve; as a rule, active = well fitted curve in the direction sought with a large enough effect; inconclusive = small, poorly fitted or top-dose-only effect, or another doubt; inactive = no such curve, though single readings can be large; an effect the other way counts as inactive or inconclusive. Potency is read from the fitted curve at half-maximal effect.

SMILES | HT1080NT lethal | HT1080 IDH1KD tx | HepG2 tox | TGFb inhibitor | KB-3-1 cytotox | KB-V1 cytotox
COc1ccc(NC(=O)Nc2cc(NC(=O)Nc3ccc(OC)cc3)c(C)nc2C)cc1 | 15% | 18% | -1% | -11% | i | ?
Cc1cc(C)n(-c2nnc(C)n2/N=C/c2ccco2)n1 | -3% | 3% | -20% | 17% | i | i
CSc1ccccc1CNc1nc(NCC2CC2)nc2ccsc12 | 18µM* | 21µM* | 11µM* | 16µM* | i | i
O=C(CN1CCN(C(c2ccccc2)c2ccccc2)CC1)NC(=O)NCc1ccco1 | -13% | -26% | -23% | 0% | i | 2.3µM*
CCOC(=O)c1c(C)n(-c2ccccc2)c2ccc(OC(=O)c3cc(OC)cc(OC)c3)cc12 | nt | nt | -8% | -4% | i | i
CCCNc1nc2c(c(=O)n(C)c(=O)n2C)n1Cc1cccc(C)c1 | ? | -8% | -8% | ? | ? | 9.2µM*
CCn1c(SCC(=O)Nc2cccc(Cl)c2)nnc1-c1nonc1NC(C)=O | nt | nt | -3% | 0% | i | i
CCOc1ccc(-c2cc3c(=O)n(Cc4nc(-c5ccc(OCC)c(OC)c5)oc4C)ccn3n2)cc1Cl | nt | nt | -3% | -4% | i | i
CCOC(=O)C1CCCN(C(=O)CN2C(=O)/C(=C/c3ccc(OC)cc3)Oc3ccccc32)C1 (configuration not stated) | -12% | -5% | -3% | 4% | i | 16µM*
Cc1cc(C)c2nc(SCC(=O)N3CC(=O)Nc4ccccc43)c(C#N)cc2c1 | ? | 0.92µM* | 4% | ? | 0.65µM* | 0.73µM*
Oc1ccccc1Nc1nc(NCC2CCCO2)c2ccccc2n1 (configuration not stated) | -5% | -9% | -22% | -8% | ? | 16µM*
CSCC[C@H](NC(=O)OC(C)(C)C)c1nnc(SCc2cccc(F)c2)o1 | 0% | -2% | 24% | ? | i | i
CCOc1ccc(C(=O)c2oc3ccccc3c2NC(=O)Cc2coc3ccc(CC)cc23)cc1 | nt | nt | 6% | -9% | i | i
Cc1ccc(NC(=O)CCCCCN2C(=O)c3ccccc3C2=O)nc1 | 7% | 5% | -2% | 10% | i | i
CC(C)(C)OC(=O)N1CCC(c2c(C(=O)NCc3ccc4c(c3)OCO4)cnn2-c2ccc(F)cc2F)CC1 | nt | nt | -19% | 13µM* | i | i
O=C(NCC(=O)N1CCN(C(c2ccccc2)c2ccccc2)CC1)c1ccccc1Br | -14% | -19% | -25% | ? | ? | i
CC(C)CC(=O)/C(=C\c1ccc(Cl)cc1Cl)n1cncn1 | 5.8µM* | 2.9µM* | 7.9µM* | 7.1µM* | ? | i
Cc1cccc(CC(Cc2nc3ccccc3[nH]2)c2nc3ccccc3[nH]2)c1 (configuration not stated) | 18µM* | 26µM* | -20% | ? | ? | ?
CCOc1ccc(CNC(=O)CCS(=O)(=O)c2cc3c(cc2Cl)NC(=O)CO3)cc1OC | nt | nt | 1% | 2% | i | i
Cc1sc2ncnc(N3CCN(S(=O)(=O)c4ccc(C(C)(C)C)cc4)CC3)c2c1C | -22% | -19% | -27% | -27% | 21µM* | i
CNC(=S)N/N=C/c1cccc(OCc2ccccc2F)c1 | ? | -15% | -32% | ? | ? | ?
Cc1cccc(OC(=O)CSc2nnc(-c3ccc4c(c3)OCO4)o2)c1C | nt | nt | -1% | 36% | i | i
CC(=O)O[C@@]12CO[C@@H]1C[C@H](O)[C@@]1(C)C(=O)[C@H](O)C3=C(C)[C@@H](OC(=O)C(O)[C@@H](NC(=O)OC(C)(C)C)c4ccccc4)C[C@@](O)([C@@H](OC(=O)c4ccccc4)[C@H]21)C3(C)C (some centres not stated) | nt | nt | -14% | -22% | nt | nt
CCOCCC(=O)Nc1ccc2c(c1)c(=O)n(C)n2CC=C(C)C | ? | ? | -51% | -18% | 3.7µM* | i
Cc1ccc2cc(C#N)c(NCCNC(=O)C3CC3)nc2c1C | -3% | -7% | -12% | -16% | ? | 3.7µM*
SMILES | HT1080NT lethal | HT1080 IDH1KD tx | HepG2 tox | TGFb inhibitor | KB-3-1 cytotox | KB-V1 cytotox
Cc1ccccc1-n1c(C)nnc1SCC(=O)N1CCc2ccccc2C1 | 1% | 0% | -7% | 1% | i | 6.5µM*
CC(C)(C)OC(=O)N1CCC(c2c(C(=O)NCc3cccc(Cl)c3)cnn2-c2ccc(F)cc2)CC1 | nt | nt | 3% | 1% | ? | i
COc1ccc(-c2cnc3c(NC=O)cc(-c4cccc(NS(C)(=O)=O)c4)cn23)cc1OC | 2.3µM* | 4.6µM* | -1% | ? | ? | i
O=C(NCCCN1CCCCCC1)c1ccc2c(Cl)c3c(nc2c1)CCCC3 | -9% | ? | -47% | ? | ? | i
CCOc1ccc(CCNC(=O)CCCc2nnc3n(C)c(=O)c4sccc4n23)cc1OCC | nt | nt | -1% | 5% | i | i
COC(=O)C1=CN(c2c(C)cc(C)cc2C)C(N)=C(C#N)C1c1ccccc1 (configuration not stated) | -29% | -29% | nt | nt | i | ?
COc1cccc(/C=C2/SC(=S)N(CCCC(=O)Nc3ccc(O)cc3)C2=O)c1 | ? | ? | -72% | ? | i | ?
CS(=O)(=O)N1CCc2cc(S(=O)(=O)N3CCN(Cc4ccc5c(c4)OCO5)CC3)ccc21 | -9% | -23% | -26% | ? | i | 21µM*
O=C1c2cccc(OCC(=O)N3N=C(c4cccs4)CC3c3ccc(F)cc3)c2CCN1Cc1cccnc1 (configuration not stated) | -22% | -30% | -19% | ? | i | 21µM*
OCCNCc1ccc(OCc2ccc(Cl)cc2Cl)cc1 | ? | 21µM* | 22µM* | ? | i | i
COc1ccc(CNC(=O)c2cc3c(=O)oc4ccc(C)cc4c3s2)c(OC)c1 | nt | nt | 4% | -8% | i | ?
COc1cc(C(=O)Nc2nc(-c3ccc(Cl)cc3)c(C)s2)ccc1OCC(=O)Nc1ccc(F)cc1 | ? | ? | -53% | ? | 13µM* | ?
COC(=O)c1ccccc1NC(=O)c1cc[n+]([O-])cc1 | -3% | -2% | -9% | -4% | i | i
O=C(Nc1ccccc1C(=O)N/N=C/c1ccc(F)cc1)c1ccccc1Br | 5% | ? | -31% | -8% | i | 26µM*
CCCCNc1c(-c2ccc(SC(C)CC)cc2)nc2ccccn12 (configuration not stated) | ? | ? | -98% | ? | 18µM*! | 13µM*!
COc1ccc(NC(=O)CN(c2ccc(C)cc2)S(=O)(=O)c2c(C)nn(C)c2C)cc1OC | -25% | -1% | -1% | -5% | ? | 13µM*
